Experimental data taken from ChEMBL document CHEMBL1961873, “Compounds: GSK PKIS; Assays: Nanosyn kinase panel” (2012).

Key:
[1] = target: Leukocyte tyrosine kinase receptor (Homo sapiens) (UniProt P29376); conditions: at 1 µM;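 note: each value is the mean inhibition of LTK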
[2] = target: Tyrosine-protein kinase Lyn (Homo sapiens) (UniProt P07948); conditions: at 0.1 µM
[3] = target: Tyrosine-protein kinase Lyn (Homo sapiens) (UniProt P07948); conditions: at 1 µM
[4] = target: Tyrosine-protein kinase Lyn (Homo sapiens) (UniProt P07948); conditions: at 0.1 µM; remark: listed apart in the source
[5] = target: Tyrosine-protein kinase Lyn (Homo sapiens) (UniProt P07948); conditions: at 1 µM; remark: listed apart in the source
[6] = target: T1, Tyrosine-protein kinase Mer (Homo sapiens) (UniProt Q12866); conditions: at 0.1 µM
T1 sequence (whole entry): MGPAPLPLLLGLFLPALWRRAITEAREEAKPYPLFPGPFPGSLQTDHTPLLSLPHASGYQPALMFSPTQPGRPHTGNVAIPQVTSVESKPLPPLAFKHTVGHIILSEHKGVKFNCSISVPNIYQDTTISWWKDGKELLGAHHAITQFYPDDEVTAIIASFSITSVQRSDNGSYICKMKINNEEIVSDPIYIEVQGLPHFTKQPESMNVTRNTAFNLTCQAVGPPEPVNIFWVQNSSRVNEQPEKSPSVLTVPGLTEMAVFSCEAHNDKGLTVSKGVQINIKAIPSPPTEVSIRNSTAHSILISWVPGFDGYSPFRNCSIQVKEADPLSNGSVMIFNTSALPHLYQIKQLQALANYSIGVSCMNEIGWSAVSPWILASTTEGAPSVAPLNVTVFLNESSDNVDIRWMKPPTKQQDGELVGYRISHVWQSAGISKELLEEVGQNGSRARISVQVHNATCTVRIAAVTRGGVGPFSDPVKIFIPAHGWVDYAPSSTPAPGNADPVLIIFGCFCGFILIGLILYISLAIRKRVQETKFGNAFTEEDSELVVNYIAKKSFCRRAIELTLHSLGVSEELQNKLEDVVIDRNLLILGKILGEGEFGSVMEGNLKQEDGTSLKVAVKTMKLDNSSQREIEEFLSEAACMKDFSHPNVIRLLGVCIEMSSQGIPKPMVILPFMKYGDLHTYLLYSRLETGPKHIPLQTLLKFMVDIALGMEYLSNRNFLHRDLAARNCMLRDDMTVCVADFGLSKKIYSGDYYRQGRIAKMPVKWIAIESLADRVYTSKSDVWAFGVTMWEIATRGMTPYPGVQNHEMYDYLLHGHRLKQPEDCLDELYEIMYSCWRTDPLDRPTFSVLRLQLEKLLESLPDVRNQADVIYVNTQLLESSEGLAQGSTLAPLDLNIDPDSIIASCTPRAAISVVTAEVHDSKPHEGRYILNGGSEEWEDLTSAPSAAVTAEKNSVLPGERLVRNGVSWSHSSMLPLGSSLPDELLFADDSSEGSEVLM

[7] = target: T1, Tyrosine-protein kinase Mer (Homo sapiens); conditions: at 1 µM
[8] = target: Hepatocyte growth factor receptor (Homo sapiens) (UniProt P08581); conditions: at 0.1 µM
[9] = target: Hepatocyte growth factor receptor (Homo sapiens) (UniProt P08581); conditions: at 1 µM
[10] = target: T2, Muscle, skeletal receptor tyrosine-protein kinase (Homo sapiens) (UniProt O15146); conditions: at 0.1 µM
T2 sequence (whole entry): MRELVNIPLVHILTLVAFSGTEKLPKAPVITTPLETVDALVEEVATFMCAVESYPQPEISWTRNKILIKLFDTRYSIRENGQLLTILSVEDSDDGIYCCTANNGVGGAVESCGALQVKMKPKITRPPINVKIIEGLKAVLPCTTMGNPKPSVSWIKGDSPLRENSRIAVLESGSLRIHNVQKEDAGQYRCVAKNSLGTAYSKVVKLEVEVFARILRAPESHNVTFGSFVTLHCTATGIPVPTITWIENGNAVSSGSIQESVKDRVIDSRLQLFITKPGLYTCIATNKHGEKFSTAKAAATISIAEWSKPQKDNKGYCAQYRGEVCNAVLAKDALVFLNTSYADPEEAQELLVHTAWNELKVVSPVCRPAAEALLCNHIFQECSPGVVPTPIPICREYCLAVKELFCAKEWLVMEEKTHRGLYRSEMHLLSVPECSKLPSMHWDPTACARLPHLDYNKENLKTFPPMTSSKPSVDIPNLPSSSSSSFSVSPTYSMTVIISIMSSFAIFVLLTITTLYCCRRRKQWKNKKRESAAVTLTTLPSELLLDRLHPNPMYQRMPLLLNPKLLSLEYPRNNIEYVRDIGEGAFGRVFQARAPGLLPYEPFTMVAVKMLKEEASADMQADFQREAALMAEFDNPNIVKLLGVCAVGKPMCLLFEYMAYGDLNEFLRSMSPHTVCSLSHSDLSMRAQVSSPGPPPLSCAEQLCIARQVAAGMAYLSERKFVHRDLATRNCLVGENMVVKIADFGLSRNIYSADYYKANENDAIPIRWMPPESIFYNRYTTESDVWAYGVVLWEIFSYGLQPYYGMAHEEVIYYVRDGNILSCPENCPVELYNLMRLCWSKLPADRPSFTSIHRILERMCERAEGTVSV

[11] = target: T2, Muscle, skeletal receptor tyrosine-protein kinase (Homo sapiens); conditions: at 1 µM
[12] = target: Platelet-derived growth factor receptor alpha (Homo sapiens) (UniProt P16234); conditions: at 0.1 µM
[13] = target: Platelet-derived growth factor receptor alpha (Homo sapiens) (UniProt P16234); conditions: at 1 µM
[14] = system: Platelet-derived growth factor receptor alpha (Homo sapiens), P16234 [D842V]; conditions: at 0.1 µM
[15] = system: Platelet-derived growth factor receptor alpha (Homo sapiens), P16234 [D842V]; conditions: at 1 µM
[16] = system: Platelet-derived growth factor receptor alpha (Homo sapiens), P16234 [T674I]; conditions: at 0.1 µM
[17] = system: Platelet-derived growth factor receptor alpha (Homo sapiens), P16234 [T674I]; conditions: at 1 µM
[18] = system: Platelet-derived growth factor receptor alpha (Homo sapiens), P16234 [V561D]; conditions: at 0.1 µM
[19] = system: Platelet-derived growth factor receptor alpha (Homo sapiens), P16234 [V561D]; conditions: at 1 µM
[20] = target: Platelet-derived growth factor receptor beta (Homo sapiens) (UniProt P09619); conditions: at 0.1 µM;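 note: reported value is the mean percent inhibition of the kinase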

Sequence of Platelet-derived growth factor receptor alpha (Homo sapiens), P16234 [V561D] (P16234 whole entry V561D): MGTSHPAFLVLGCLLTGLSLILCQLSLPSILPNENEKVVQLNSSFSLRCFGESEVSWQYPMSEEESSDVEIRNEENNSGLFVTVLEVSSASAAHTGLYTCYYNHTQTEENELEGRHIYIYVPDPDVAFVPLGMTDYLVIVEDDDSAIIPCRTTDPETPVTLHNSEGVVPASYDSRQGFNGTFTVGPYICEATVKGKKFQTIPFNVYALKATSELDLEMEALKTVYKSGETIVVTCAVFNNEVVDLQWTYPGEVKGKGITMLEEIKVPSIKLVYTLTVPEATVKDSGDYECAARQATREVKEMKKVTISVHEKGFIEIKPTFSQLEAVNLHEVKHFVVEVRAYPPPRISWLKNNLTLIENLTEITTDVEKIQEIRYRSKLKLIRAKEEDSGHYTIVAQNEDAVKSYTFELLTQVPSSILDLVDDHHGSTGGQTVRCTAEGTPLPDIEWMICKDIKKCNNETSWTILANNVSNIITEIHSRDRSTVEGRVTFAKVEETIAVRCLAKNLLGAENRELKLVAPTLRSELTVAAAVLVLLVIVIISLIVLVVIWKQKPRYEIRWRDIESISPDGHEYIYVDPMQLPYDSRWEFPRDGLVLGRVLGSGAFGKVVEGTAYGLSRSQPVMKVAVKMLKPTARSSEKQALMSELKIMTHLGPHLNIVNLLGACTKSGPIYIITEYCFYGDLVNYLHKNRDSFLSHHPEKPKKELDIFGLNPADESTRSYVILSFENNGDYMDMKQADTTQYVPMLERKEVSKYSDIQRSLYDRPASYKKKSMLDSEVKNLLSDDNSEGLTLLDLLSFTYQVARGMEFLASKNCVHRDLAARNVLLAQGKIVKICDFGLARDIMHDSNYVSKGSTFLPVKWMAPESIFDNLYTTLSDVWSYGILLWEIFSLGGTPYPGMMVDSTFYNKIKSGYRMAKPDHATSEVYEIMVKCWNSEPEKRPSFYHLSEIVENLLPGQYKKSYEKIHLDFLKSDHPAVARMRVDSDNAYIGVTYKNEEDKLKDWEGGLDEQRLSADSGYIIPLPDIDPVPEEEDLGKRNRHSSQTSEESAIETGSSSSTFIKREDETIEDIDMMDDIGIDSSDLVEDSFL
Sequence of Platelet-derived growth factor receptor alpha (Homo sapiens), P16234 [T674I] (P16234 whole entry T674I): as the sequence (P16234 whole entry V561D) above, with D561V, T674I counted along it
Sequence of Platelet-derived growth factor receptor alpha (Homo sapiens) (P16234 whole entry): as the sequence (P16234 whole entry V561D) above, with D561V counted along it
Sequence of Leukocyte tyrosine kinase receptor (Homo sapiens) (P29376 whole entry): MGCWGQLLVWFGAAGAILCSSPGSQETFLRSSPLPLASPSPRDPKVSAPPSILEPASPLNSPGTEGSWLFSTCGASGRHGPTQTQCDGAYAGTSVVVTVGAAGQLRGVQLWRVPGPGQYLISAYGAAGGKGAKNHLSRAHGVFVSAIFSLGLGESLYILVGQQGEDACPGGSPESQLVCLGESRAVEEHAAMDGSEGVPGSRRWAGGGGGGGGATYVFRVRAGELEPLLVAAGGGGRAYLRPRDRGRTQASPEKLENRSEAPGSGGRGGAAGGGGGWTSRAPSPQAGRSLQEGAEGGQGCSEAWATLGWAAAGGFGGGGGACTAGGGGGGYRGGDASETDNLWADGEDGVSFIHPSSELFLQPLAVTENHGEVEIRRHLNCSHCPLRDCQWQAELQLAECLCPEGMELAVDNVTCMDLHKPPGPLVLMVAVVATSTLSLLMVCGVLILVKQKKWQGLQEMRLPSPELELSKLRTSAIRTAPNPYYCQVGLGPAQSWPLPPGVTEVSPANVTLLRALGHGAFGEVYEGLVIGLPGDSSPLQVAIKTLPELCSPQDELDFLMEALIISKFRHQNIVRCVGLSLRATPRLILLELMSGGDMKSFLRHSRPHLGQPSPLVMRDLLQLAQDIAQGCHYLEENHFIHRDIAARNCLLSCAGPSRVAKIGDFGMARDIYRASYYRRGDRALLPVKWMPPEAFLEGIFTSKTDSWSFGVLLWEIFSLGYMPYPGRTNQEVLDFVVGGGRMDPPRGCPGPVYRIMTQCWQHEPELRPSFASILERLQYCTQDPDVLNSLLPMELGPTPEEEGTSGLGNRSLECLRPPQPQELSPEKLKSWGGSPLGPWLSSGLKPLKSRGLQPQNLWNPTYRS
Sequence of Tyrosine-protein kinase Lyn (Homo sapiens) (P07948 2-512 limits assumed): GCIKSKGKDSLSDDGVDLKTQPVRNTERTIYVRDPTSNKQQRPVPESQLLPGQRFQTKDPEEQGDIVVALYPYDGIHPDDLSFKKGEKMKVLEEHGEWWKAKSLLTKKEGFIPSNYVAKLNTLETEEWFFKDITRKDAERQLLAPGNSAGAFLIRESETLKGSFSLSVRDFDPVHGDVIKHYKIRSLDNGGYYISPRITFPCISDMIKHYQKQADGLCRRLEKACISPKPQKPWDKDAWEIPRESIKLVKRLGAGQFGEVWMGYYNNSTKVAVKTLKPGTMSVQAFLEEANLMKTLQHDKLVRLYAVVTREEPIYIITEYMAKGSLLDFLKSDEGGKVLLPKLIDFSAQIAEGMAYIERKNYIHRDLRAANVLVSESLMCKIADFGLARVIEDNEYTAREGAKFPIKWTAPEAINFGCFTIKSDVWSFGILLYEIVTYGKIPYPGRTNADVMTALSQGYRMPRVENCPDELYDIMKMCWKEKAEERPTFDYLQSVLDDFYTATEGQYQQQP

| Structure (SMILES) | inhibition [1] [%] | inhibition [2] [%] | inhibition [3] [%] | inhibition [4] [%] | inhibition [5] [%] | inhibition [6] [%] | inhibition [7] [%] | inhibition [8] [%] | inhibition [9] [%] | inhibition [10] [%] | inhibition [11] [%] | inhibition [12] [%] | inhibition [13] [%] | inhibition [14] [%] | inhibition [15] [%] | inhibition [16] [%] | inhibition [17] [%] | inhibition [18] [%] | inhibition [19] [%] | inhibition [20] [%] |
| --- | --- | --- | --- | --- | --- | --- | --- | --- | --- | --- | --- | --- | --- | --- | --- | --- | --- | --- | --- | --- |
| NC(=O)Cc1ccccc1Oc1nccc(-c2c(-c3ccc(F)cc3)ncn2C2CCNCC2)n1 | 2.41 | 2.61 | 3.78 | 1.91 | 1.88 | 0.54 | 3.34 | 2.67 | 3.24 | 2.87 | 1.69 | 3.58 | 7.12 | 0.37 | 0.79 | 3.6 | 2.14 | -0.19 | 4.04 | 3.93 |
| NS(=O)(=O)c1ccc(N/N=C2\C(=O)Nc3ccc(C(=O)NCCCn4ccnc4)cc32)cc1 | 7.11 | 6.54 | 16.1 | 4.32 | 12.4 | 1.34 | 6.35 | 2.76 | 12 | 4.66 | 21.6 | 10.6 | 54.2 | 13 | 57.8 | 5.56 | 12.4 | 11.6 | 47 | 23.1 |
| NS(=O)(=O)c1ccc(N/N=C2\C(=O)Nc3ccc(-c4cnco4)cc32)cc1 | 3.37 | 3.33 | 11.1 | 1.68 | 8.81 | 1.31 | 8.19 | 6.22 | 2.64 | 4.18 | 18.5 | 13.9 | 49.8 | 6.86 | 40.8 | 1.96 | 13.9 | 8.44 | 46.8 | 12.1 |
| CS(=O)(=O)CCNCc1ccc(-c2ccc3ncnc(Nc4ccc(OCc5ccccc5)c(Br)c4)c3c2)o1 | 4.86 | 4.6 | 7.84 | 2.75 | 5.83 | 2.91 | 13.9 | 1.81 | 6.53 | 1.27 | -1.75 | 6.94 | 12.7 | 2.31 | 4.09 | 2.28 | 5.56 | 3.03 | 5.85 | 3.75 |
| CCc1nccc2c1nc(-c1nonc1N)n2CC | 6.1 | 3.82 | 6.26 | 1.19 | 2.71 | -0.98 | 0.92 | 2.04 | 2.39 | 1.31 | 0.59 | 5.23 | 11.5 | 2.48 | 9.06 | 2.57 | 0.49 | 0.72 | 6.72 | 2.42 |
| C[C@@H](Oc1cc(-n2cnc3ccc(OC4CCN(C)CC4)cc32)sc1C(N)=O)c1ccccc1Cl | 4.72 | 3.54 | 6.86 | 1.68 | 5.6 | 2.77 | 9.07 | 7.84 | 5.01 | 7.63 | 40.8 | 29.3 | 69 | 10.5 | 53.6 | 8.48 | 58 | 14.5 | 65 | 26.3 |
| COc1cc(N2CCN(C(C)C)CC2)ccc1Nc1nc(Nc2ccc(F)cc2C(=O)NC[C@@H](O)CO)c2cc[nH]c2n1 | 88.7 | 4.36 | 9.54 | 2.42 | 7 | 0.94 | 3.95 | -1.77 | 3.3 | 1.43 | 3.79 | 6.23 | 14.1 | 1.85 | 5.49 | 6.54 | 9.18 | 4.51 | 4.42 | 1.36 |
| COc1cc2ncn(-c3cc(OCCc4ccccc4)c(C(N)=O)s3)c2cc1OC | 1.98 | 1.83 | 9.45 | 0.79 | 7.19 | 2.54 | 6.75 | 1.96 | 5.5 | 2.9 | 3.75 | 10.5 | 51.4 | 8.08 | 44.9 | 1.08 | 10.7 | 5.35 | 39.8 | 10.8 |
| COc1ccc(C2=C(N3CCc4ccccc43)C(=O)NC2=O)cc1 | 5.38 | 6.92 | 6.95 | 5.2 | 5.98 | 1.96 | 1.78 | 6.5 | 7.87 | 2.97 | 6.74 | 4.56 | 16.3 | 5.15 | 8.45 | 7.16 | 10.6 | 5.61 | 6.87 | 5.31 |
| CCc1cccc(CC)c1/C=C/c1cncc(C(=O)NC)c1 | 0.4 | 3.99 | 5.8 | 1.75 | 4.91 | -0.22 | 4.08 | -0.26 | 1.69 | 3.82 | 0.76 | 9.56 | 7.82 | 0.6 | 1.22 | 2.23 | 2.91 | -0.14 | 3.75 | 7.91 |
| CN(C)CCCNc1nccc(-c2c(-c3ccc(F)cc3)nn3cc(C(F)(F)F)ccc23)n1 | 1.19 | 1.87 | 6.57 | 0.99 | 5.88 | 1.56 | 5.87 | 3.45 | 10.6 | 10.1 | 12.5 | 12.9 | 18.6 | 3.3 | 4.77 | 9.27 | 4.87 | 0.27 | 5.89 | 6.34 |
| CCN(CC)Cc1ccc(Nc2nccc(-c3cnn4ncccc34)n2)cc1 | 9.98 | 3.53 | 11.8 | 2.02 | 9.31 | 2.93 | 9.85 | 7.6 | 10.4 | 6.42 | 30.5 | 17.5 | 55.5 | 10.1 | 51.1 | 6.93 | 34.9 | 18 | 64.2 | 29.1 |
| CS(=O)(=O)CCNCc1cc(-c2cc3c(Nc4ccc(OCc5cccc(F)c5)c(Cl)c4)ncnc3s2)cs1 | 6.25 | 5.45 | 6.19 | 2.93 | 6.07 | 4.4 | 8.06 | 7.8 | 6.72 | 2.43 | 8.6 | 9.29 | 13.6 | 2.14 | 4.9 | 8.52 | 11.1 | 4.52 | 5.56 | 4.84 |
| NC(=O)c1cc(-c2ccc(F)cc2)cc(-c2ccncc2)c1N | 2.67 | 7.55 | 9 | 5 | 5.99 | 1.16 | 0.38 | 3.9 | 8.57 | 3.05 | 1.32 | 3.04 | 7.4 | 1.68 | 12.2 | 4.18 | 7.19 | 3.94 | 4.61 | 2.02 |
| COC(=O)Nc1nc2ccc(Sc3ccc(NC(=O)Nc4cc(C(F)(F)F)ccc4F)cc3)cc2[nH]1 | -2.11 | 5.69 | 56.1 | 4.04 | 49.8 | -0.94 | 2.34 | 1.57 | 36.2 | 32.2 | 78.7 | 10.8 | 57.6 | 0.97 | 1.45 | 7.2 | 74.8 | 11.9 | 56.3 | 4.35 |
